# High-throughput results from PubChem.
# HT1080 IDH1KD tx: HT-1080 IDH1 knockdown cell toxicity (counter line) | HT-1080 IDH1 knockdown viability, ATP luminescence, 48 h | AID 686971 | Potency, µM (titrated, usually from 46.1 µM), for inactives: at the top dose activity, negative = toxicity, hits mostly cytotoxic | 360,000 compounds, 2% hits;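 note: potency is the fitted concentration of half-maximal effect; 0% = DMSO wells and -100% = cell-free medium wells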
#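 Viability of IDH1-knockdown HT-1080 fibrosarcoma cells was assessed by CellTiter-Glo after 48 h at 37 °C with titrated compound; concentration-effect curves were classified by fit quality and response size.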
# DT40 TDP1 CPT: DT40-hTDP1 cell growth loss with CPT. chicken DT40 Tdp1-/-;hTDP1 cells + 20 nM CPT, ATP luminescence, 48 h. Potency, µM (top dose mostly 46.2 µM), inactives show top-dose activity change, negative = growth inhibition, actives largely listed as inhibitors. 420,000 compounds, 12% hits; note: potency is the fitted concentration of half-maximal effect; nearly all actives have a fitted effect of over 55% in size
#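 Cell growth measured by CellTiter-Glo luminescence after a minimum 48 h, 37 C compound exposure with 20 nM CPT in Tdp1-knockout DT40 cells stably expressing hTDP1, seeded 400/well; qHTS titration format.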
# DT40 TDP1 no CPT: qHTS for Inhibitors of human tyrosyl-DNA phosphodiesterase 1 (TDP1): qHTS in cells in absence of CPT | 420,000 compounds, 15% hits | AID 686978, 2013 | Potency, µM (highest dose often 46.2 µM), for inactives: at the highest dose activity change, negative = growth inhibition, most hits filed as inhibitors | DT40 Tdp1-/- hTDP1 cells, no CPT, ATP luminescence, 48 h; note: potency is the fitted concentration of half-maximal effect; nearly all actives have a fitted effect of over 55% in size
#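 No-CPT arm: Tdp1-/-;hTDP1 DT40 cells (400/well) plus compounds, incubated ≥48 hr at 37 °C. Readout CellTiter-Glo luminescence.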
# ELG1 repair inh: blocks ELG1-dependent DNA repair in HEK293T cells; HEK293T ELG1-luciferase reporter, luminescence, 16 h; DNA damage induced by 5-fluorouridine; Potency, µM (top dose mostly 46.1 µM), inactives show at the highest dose activity change, negative = inhibition, hits mostly inhibitors; 330,000 compounds, 2.3% hits; note: potency is the fitted concentration of half-maximal effect; nearly all actives have a fitted effect of over 55% in size
#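 Overnight (16 hr) co-exposure of 2,000 cells/well to 5-fluorouridine and compound at 37 °C preceded detection. Luciferase was quantified via ONE-Glo luminescence; loss of signal denotes inhibition.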
# HT1080NT lethal: kills 2HG-producing HT-1080-NT fibrosarcoma cells | 360,000 compounds, 1.6% hits | HT-1080-NT fibrosarcoma viability, CellTiter-Glo ATP luminescence, 48 h | Potency, µM (highest dose often 46.1 µM), without a hit: at the highest dose activity, negative = less viability, most hits filed as cytotoxic;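 note: NT is the 2HG producing partner of a matched IDH1 knockdown line; potency is the fitted concentration of half-maximal effect; 0% = DMSO-treated cells and -100% = media-only wells without cells; nearly all actives have a fitted effect of over 55% in size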
#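 Viability of the 2HG-overproducing fibrosarcoma line after 48 hours of compound exposure at 37 degrees C was determined by luminescence with CellTiter-Glo, and concentration-effect curves were then fitted and categorized.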
# IL-1B inflam inh: inhibitors of inflammasome signaling (IL-1 beta secretion); activity change, % at 57.5 µM; AID 743279; THP-1 LPS/ATP IL-1B secretion, AlphaLISA, 16 h; hits give low values; 360,000 compounds, 4.7% hits; in the data active = activity change below about -50%; inconclusive = mostly about -30% to -49%
#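 THP-1 cells pretreated 1 hr with compounds (up to 57.5 uM final), then stimulated with LPS (250 ng/mL final) plus ATP (1.25 mM final); secreted IL-1B measured by AlphaLISA after 16 hr, decreased signal indicating inhibition.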
# ELG1 FLuc counter: luciferase inhibition in cell-free luciferin readout for ELG1 hits. shares compounds with ELG1 repair inh. cell-free firefly luciferase luminescence counter-screen, ViewLux. Potency, µM (doses to about 46.1 µM), for the others: top-dose activity change, negative = inhibition, most hits filed as inhibitors. 350 compounds, 3% hits; note: potency is the fitted concentration of half-maximal effect
# ELG1-Luc inh: human ELG1 repair inhibition, luciferase-tagged ELG1 confirmation | shares compounds with ELG1 repair inh | HEK293T ELG1-luciferase levels, luminescence; cells co-treated with 5-fluorouridine | Potency, µM (titrated, usually from 46.1 µM), for inactives: at the highest dose activity change, negative = inhibition, usual class: inhibitors | 670 compounds, 68% hits | AID 624248; note: potency is the fitted concentration of half-maximal effect; nearly all actives have a fitted effect of over 55% in size
# ELG1-Luc MMS: inhibits ELG1-dependent repair under MMS stimulation in HEK293T cells. shares compounds with ELG1 repair inh. HEK293T luciferase-tagged ELG1 level, MMS stimulated. Potency, µM (highest dose often 46.1 µM), for inactives: at the top dose activity change, negative = inhibition, most hits filed as inhibitors. 670 compounds, 53% hits. AID 624249; note: potency is the fitted concentration of half-maximal effect; nearly all actives have a fitted effect of over 60% in size
# ELG1 5-FU: confirmation of ELG1 repair inhibitors: viability with 5FU. Potency, µM (top dose mostly 46.1 µM), for inactives: at the highest dose activity change, negative = viability loss, hits mostly cytotoxic. cell viability with 5-FU, ELG1-dependent repair. 670 tested, under 10 active. shares compounds with ELG1 repair inh;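 note: ELG1-luc HEK293T cells cotreated with 5-fluorouridine at 10 µM final; potency is the fitted concentration of half-maximal effect; viability measured 16 h after compound addition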
# ELG1 MMS cell: confirmation of ELG1 repair inhibitors: viability with MMS. shares compounds with ELG1 repair inh. Cell viability with MMS, ELG1-dependent DNA repair. Potency, µM (titrated, usually from 46.1 µM), for the others: at the highest dose activity change, negative = viability loss, usual class: cytotoxic. 670 compounds, 33% hits. AID 624251;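 note: ELG1-luc HEK293T cells co-treated with 10 µM MMS; potency is the fitted concentration of half-maximal effect; viability read 16 h after compound addition; nearly all actives have a fitted effect of over 60% in size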
# Cell viab unstim: affects unstimulated cell viability, ELG1 hit counter-screen; shares compounds with ELG1 repair inh; cell viability counter-screen, unstimulated, luminescence; Potency, µM (top dose mostly 45.9 µM), for inactives: at the top dose activity change, negative = loss of viability, most hits filed as cytotoxic; 900 compounds, 8% hits;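 note: potency is the fitted concentration of half-maximal effect; compound exposure lasted 16 hours before reading; nearly all actives have a fitted effect of over 55% in size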
# FLuc enzyme: counter-screen for ELG1 repair inhibitors: firefly luciferase inhibition; purified firefly luciferase, luminescence counter-screen; Potency, µM (titrated, usually from 57.5 µM), inactives show at the top dose activity, negative = inhibition, hits mostly inhibitors; shares compounds with ELG1 repair inh; AID 624253; 350 compounds, 10% hits; note: potency is the fitted concentration of half-maximal effect
# An asterisk follows results filed as active; ? = inconclusive; · = not tested or not shown; [ ] = another dose, or the depositor's remark. Hits are enriched below; roughly 19% of the tested compounds scored in any of these assays. Unless noted, calls come from the whole dose curve; as a rule, active = well fitted curve in the direction sought with a large enough effect; inconclusive = small, poorly fitted or top-dose-only effect, or another doubt; inactive = no such curve, though single readings can be large; an effect the other way counts as inactive or inconclusive. Unless noted, % is set by controls: 0 for no effect and ±100 for the full control effect.
SMILES,HT1080 IDH1KD tx,DT40 TDP1 CPT,DT40 TDP1 no CPT,ELG1 repair inh,HT1080NT lethal,IL-1B inflam inh,ELG1-Luc inh,ELG1-Luc MMS,ELG1 5-FU,ELG1 MMS cell,Cell viab unstim,others
O=C(CCN1C(=O)C2CCCCC2C1=O)N1CCN(S(=O)(=O)c2c(F)cccc2F)CC1 (configuration not stated),17%,-8%,-2%,20%,21%,-2,·,·,·,·,·,
COc1ccc(N2CCN(C(=O)CN3CCN(c4nc(-c5ccc(F)cc5)cs4)CC3)CC2)cc1,2%,5.8µM*,7.3µM*,2.1µM*,-6%,-52*,14µM*,4µM*,-16%,4.4µM*,?,
CCC(C)NC(=O)c1ccc2nc(-c3ccc(OC)c(OC)c3)c(-c3ccc(OC)c(OC)c3)nc2c1 (configuration not stated),-1%,15µM*,?,0.52µM*,-9%,-26,1.6µM*,-17%,?,-8%,?,ELG1 FLuc counter=9%;FLuc enzyme=-5%
O=C(Nc1cccc(C(F)(F)F)c1)c1cccnc1,27%,-24%,-15%,·,11%,-3,·,·,·,·,·,
COc1ccccc1NC(=O)c1cc2c(CO)cnc(C)c2oc1=Nc1ccc(OC)c(OC)c1,-16%,9.2µM*,?,2.9µM*,-11%,36,0.89µM*,?,?,?,?,
COc1cc(Cl)c(C)cc1NC(=O)CN(C)Cc1cccc(OC)c1OC,?,?,?,2.6µM*,-23%,-5,25µM*,16µM*,6%,14µM*,?,
Cc1ccccc1NC(=O)CSc1nc2ccccc2o1,-5%,-27%,-22%,?,1%[9.24 µM],14,·,·,·,·,?,ELG1 FLuc counter=64%;FLuc enzyme=-6%
CCOC(=O)[C@H]1[C@H]2COc3ccc(Cl)cc3[C@@H]2N2C(=O)CN(C)C(=O)[C@@]12C,8%,-5%,-8%,22%,20%,14,·,·,·,·,·,
